Rows were chosen to be rich in hits. Some 7.5% of all compounds tested hit in one or more screens of this group.
ELG1 genotoxic: induces genotoxicity in HEK293T cells with luciferase-tagged ELG1 | HEK293T ELG1-luciferase reporter, luminescence, 16 h | 330,000 tested, 1.3% active | AID 504466 | Potency, µM (titrated, usually from 46 µM), inactives show top-dose activity change, positive = activation, actives largely listed as activators; further: % of control where 0% means no effect; nearly all actives have a fitted effect of over 60% in size
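16 hr compound incubation (37 °C, 5% CO2) of HEK293T cells carrying luciferase-tagged ELG1; luciferase then measured by ONE-Glo luminescence after 30 min at RT.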
Rab9 prom act: activators of Rab9 promoter; 320,000 tested, 2.8% active; Potency, µM (top dose mostly 9.22 µM), inactives show at the top dose activation, negative = inhibition, most hits filed as activators; Huh7 Rab9 promoter-luciferase reporter, luminescence, 24 h; further: % of control where 0% means no effect; nearly all actives have a fitted effect of over 60% in size
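Huh7 cells stably carrying Rab9 promoter–luciferase reporter, plated 1500 cells/well, compound added after 2 h and incubated 24 h at 37 °C; luciferase luminescence then read after 10 min with detection reagent.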
FLuc modulator: counter-screen for miR-21 project: firefly luciferase inhibitors or activators; Potency, µM (series often up to 57.5 µM), without a hit: top-dose activity change, negative = inhibition, actives largely listed as inhibitors; 360,000 tested, 6.9% active; purified FLuc, Km substrates, luminescence inhibition;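 further: plate controls were vehicle for no effect and reference inhibitor for full effect; nearly all actives have a fitted effect of over 55% in size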
Target sequence (P08659 whole entry, looked up): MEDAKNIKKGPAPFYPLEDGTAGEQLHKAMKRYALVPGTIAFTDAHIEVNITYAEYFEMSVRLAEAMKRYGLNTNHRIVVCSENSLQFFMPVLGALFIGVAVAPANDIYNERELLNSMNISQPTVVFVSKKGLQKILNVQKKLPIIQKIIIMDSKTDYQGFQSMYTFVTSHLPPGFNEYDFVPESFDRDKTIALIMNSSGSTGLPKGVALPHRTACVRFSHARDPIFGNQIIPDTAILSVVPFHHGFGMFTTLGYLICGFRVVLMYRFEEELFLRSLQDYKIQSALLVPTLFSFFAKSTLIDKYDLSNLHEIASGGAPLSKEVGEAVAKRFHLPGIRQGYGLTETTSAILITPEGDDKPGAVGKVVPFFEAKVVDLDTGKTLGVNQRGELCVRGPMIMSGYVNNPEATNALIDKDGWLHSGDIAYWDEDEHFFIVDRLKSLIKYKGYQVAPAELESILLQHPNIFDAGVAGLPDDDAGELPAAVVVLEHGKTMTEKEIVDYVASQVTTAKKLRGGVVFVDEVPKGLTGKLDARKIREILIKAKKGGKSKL
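Biochemical qHTS of compounds, final roughly 60 µM downward over six points, against 10 nM purified firefly luciferase using Km concentrations of substrates (10 uM D-luciferin, 10 uM ATP) in Tris acetate pH 7.5 buffer; luminescence output.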
SMN2 splice enh: enhancers of SMN2 splice variant expression. HEK293 SMN2-luciferase splicing reporter, luminescence, 30-36 h. Potency, µM (highest dose often 46.1 µM), inactives show at the top dose activity change, positive = activation, hits mostly activators. 210,000 tested, 2.8% active; further: % of control where 0% means no effect; nearly all actives have a fitted effect of over 55% in size
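qHTS luciferase splicing reporter: luminescence rises when SMN2 exon 7 is included in transfected HEK293 cells. Compound exposure lasted 30-36 h at 37C, with 4.5 mM final sodium butyrate as control, followed by a ONE-Glo read.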
NPC1 promoter act: NPC1 promoter activation; Huh7 NPC1 promoter luciferase reporter, 24 h; Potency, µM (doses to about 9.22 µM), without a hit: at the highest dose activation, hits mostly activators; 320,000 tested, 2.4% active; AID 485313; further: % of control where 0% means no effect; nearly all actives have a fitted effect of over 60% in size
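Stable NPC1-promoter luciferase Huh7 line; cpd (DMSO) 24 h, 37 °C, 5% CO2; Amplite luciferase reagent 10 min RT; luminescence readout. qHTS format.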
* marks the source's active call; other numbers are inactive results; [ ] = another dose, or the depositor's remark. The call rests on the fitted dose curve; in most records, active means well fitted curve in the direction sought with a large enough effect; inconclusive means small, poorly fitted or top-dose-only effect, or another doubt; inactive means no such curve, though single readings can be large; an effect the other way counts as inactive or inconclusive. Potency means the concentration at half of the fitted maximal effect.

`Cc1ccc(NC(=O)Nc2ccon2)cc1Cl` gave ELG1 genotoxic 3%, Rab9 prom act 23%, FLuc modulator 19µM* and NPC1 promoter act 21%.
Cc1nc2c(-c3ccccc3)cnn2c(N2CCOCC2)c1C was read as ELG1 genotoxic 6.5µM*, Rab9 prom act 1.3µM*, FLuc modulator 3µM* and NPC1 promoter act 2.5µM*.
Screening Cc1noc(C)c1C(=O)Nc1nc(-c2cccs2)cs1 returned ELG1 genotoxic 9%, Rab9 prom act inconclusive, FLuc modulator inconclusive and NPC1 promoter act inconclusive.
`COc1ccccc1OCC(=O)Nc1nc2c(s1)CCCC2` gave ELG1 genotoxic 0%, Rab9 prom act 22%, FLuc modulator -15% and NPC1 promoter act 21%.
For COc1ccc(-c2cn3ccccc3n2)cc1OC the results were ELG1 genotoxic inconclusive, Rab9 prom act 3.2µM*, FLuc modulator 3.4µM*, SMN2 splice enh 18µM* and NPC1 promoter act 3.2µM*.
For CC(=O)N/N=C\c1cccc(OC/C=C/c2ccccc2)c1 the results were ELG1 genotoxic inconclusive, Rab9 prom act 0.45µM*, FLuc modulator 11µM* and NPC1 promoter act 0.4µM*.
C/C=C\C=C/C(=O)Nc1cccc(C2=NOC3(C2)C[C@@H](C(N)=O)N(C(=O)/C=C/C=C\C)C3)c1 (some centres not stated) was read as ELG1 genotoxic 6%, Rab9 prom act 5%, FLuc modulator 19µM* and NPC1 promoter act 8%.
`O=C(CSc1nnc(-c2ccco2)n1Cc1ccco1)Nc1ccccc1` gave ELG1 genotoxic 1%, Rab9 prom act 6%, FLuc modulator 0%, SMN2 splice enh -13% and NPC1 promoter act -4%.
O[C@H]1c2ccccc2[C@H](Cc2cncs2)[C@@H]1Br was read as ELG1 genotoxic 7%, Rab9 prom act 1%, FLuc modulator 0% and NPC1 promoter act 0%.
For COc1cccc(N(C(=O)Cn2nnc(-c3ccc(C)o3)n2)C(C(=O)NC2CCCC2)c2ccncc2)c1 (configuration not stated) the results were ELG1 genotoxic 5%, Rab9 prom act -4%, FLuc modulator -2% and NPC1 promoter act -9%.
`Cc1cc(C(=O)Nc2cccc3c2O[C@@H](CN(C)S(=O)(=O)c2ccccc2)[C@H](C)CN([C@@H](C)CO)C3=O)n(C)n1` gave ELG1 genotoxic -1%.
COc1ccccc1-c1nc2cc(NC(=O)c3ccccc3Cl)ccc2o1 was read as FLuc modulator 5.4µM* and SMN2 splice enh 11%.
`COc1ccc(C2OC(=O)CC2C(=O)NCc2ccc(Cl)cc2)cc1OC` (configuration not stated) gave ELG1 genotoxic inconclusive, Rab9 prom act inconclusive, FLuc modulator 17µM*, SMN2 splice enh inconclusive and NPC1 promoter act inconclusive.
Cc1ccn2c(C(=O)CSc3ccccc3)c(C)nc2c1 was read as ELG1 genotoxic 7%, Rab9 prom act 15%, FLuc modulator inconclusive, SMN2 splice enh 25µM* and NPC1 promoter act 16%.
For O=C(NCc1ccccn1)Nc1cc(Cl)ccc1Cl the results were ELG1 genotoxic -7%, Rab9 prom act 3.2µM*, FLuc modulator 1.2µM* and NPC1 promoter act 73%.
`Cc1nc2nc(COc3ccccc3)[nH]n2c(=O)c1Cl` gave ELG1 genotoxic 2%, Rab9 prom act 7%, FLuc modulator 19µM*, SMN2 splice enh 16% and NPC1 promoter act 7%.
Screening CCCCN(C)C(=O)CCC(=O)Nc1ccc2nc(N3CCOCC3)cc(C)c2c1 returned ELG1 genotoxic 6%, Rab9 prom act inconclusive, FLuc modulator inconclusive, SMN2 splice enh 20µM* and NPC1 promoter act inconclusive.
Screening O=C(Nc1ccc(F)cc1)c1ccc2c(=O)n(CC3CCCO3)c(=S)[nH]c2c1 (configuration not stated) returned ELG1 genotoxic -18%, Rab9 prom act -1%, FLuc modulator 2% and NPC1 promoter act -4%.
`COc1ccc(C2=NN(C(C#N)c3ccc(OC)cc3)C(c3ccccc3)C2)cc1` (configuration not stated) gave ELG1 genotoxic inconclusive, Rab9 prom act inconclusive, FLuc modulator 24µM*, SMN2 splice enh inconclusive and NPC1 promoter act inconclusive.
`O=C(N/N=C/c1ccc(O)c(O)c1)c1cc(-c2ccccc2)nc2ccccc12` gave ELG1 genotoxic 3%, Rab9 prom act 0%, FLuc modulator 15µM* and NPC1 promoter act -8%.
Screening Clc1ccc(OCCn2cnc3ccccc32)c(Cl)c1 returned ELG1 genotoxic inconclusive, Rab9 prom act inconclusive, FLuc modulator 27µM*, SMN2 splice enh 21% and NPC1 promoter act inconclusive.
Cc1ccc(CNC(=O)c2sc3nc(-c4ccccc4)cn3c2C)cc1 was read as FLuc modulator -2%.
`Cc1nc2cc(NC(=O)NC(C)(C)C)ccc2n1C` gave ELG1 genotoxic 9%, Rab9 prom act 13%, FLuc modulator inconclusive and NPC1 promoter act 14%.
For COc1ccccc1NC(=O)C(=O)c1cn(CC(=O)N2CCCC2)c2ccccc12 the results were ELG1 genotoxic 13%, Rab9 prom act inconclusive, FLuc modulator 4.8µM* and NPC1 promoter act inconclusive.
`Cc1ccc2nc(Nc3ncc4c(n3)CCCC4=O)nc(C)c2c1` gave ELG1 genotoxic 0%, Rab9 prom act 5%, FLuc modulator -1%, SMN2 splice enh 6% and NPC1 promoter act -2%.
Cc1ccc(SCc2nc(-c3cccnc3)no2)cc1 was read as ELG1 genotoxic 1%, Rab9 prom act 12%, FLuc modulator 1%[2.3 µM], SMN2 splice enh 8% and NPC1 promoter act 11%.
`Cc1ccc(C(=O)NCC(=O)OCc2c(F)cccc2Cl)cc1` gave ELG1 genotoxic 13%, Rab9 prom act 0%, FLuc modulator 12µM* and NPC1 promoter act 2%.
`O=C(OCc1cc(=O)n2c(n1)sc1ccccc12)c1ccc(O)cc1` gave ELG1 genotoxic inconclusive, Rab9 prom act 18%, FLuc modulator inconclusive, SMN2 splice enh 20µM* and NPC1 promoter act 9%.
Oc1ccccc1CNc1ccc2c(c1)OCCO2 was read as ELG1 genotoxic inconclusive, Rab9 prom act 3.5µM*, FLuc modulator 12µM* and NPC1 promoter act 14%.
For Cc1ccc(-c2cc(C(=O)Nc3cc(C)on3)c3ccccc3n2)cc1 the results were ELG1 genotoxic 0%, Rab9 prom act 6%, FLuc modulator -13%, SMN2 splice enh 3% and NPC1 promoter act -1%.
`O=C(N/N=C1/CCc2ccccc21)C1CC1` gave ELG1 genotoxic inconclusive, Rab9 prom act 18%, FLuc modulator inconclusive, SMN2 splice enh 22% and NPC1 promoter act 7%.
Screening Cn1nccc1C(=O)Oc1ccc(/C=N/NC(=O)c2ccccc2O)cc1 returned ELG1 genotoxic 2%, Rab9 prom act 9%, FLuc modulator 17µM*, SMN2 splice enh -17% and NPC1 promoter act -1%.

Screening data (PubChem)
